Assay in all cases: Euclidean distance of Cell Painting phenotypic profile (signed KS, 77 features) to DMSO centroid (dimensionless distance); higher = stronger phenotypic change vs DMSO (phenoactivity)
What all share (details): 48 h; 5 or 10 uM (library dependent)

In one assay the test system is 786-O. In outline:
(§1)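 Phenoactivity is defined as the Euclidean distance from a compound profile to the median vehicle profile. Each profile comprised 77 Harmony features, scored as signed Kolmogorov-Smirnov statistics versus same-plate vehicle wells, then plate-position corrected, correlation-weighted and replicate-averaged at the top dose. Five cancer lines and one healthy fibroblast line were exposed to library compounds for 48 h at 10 or 5 uM (0.1% DMSO final).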

A further assay has as its system A549. In outline:
as §1

The next assay deals with DU145. In outline:
as §1

In another assay the test system is FB. Summed up: as §1
Another assay has as its system HEPG2. In outline: as §1
The next assay has as its system OVCAR4. In outline: as §1

Structures are written as SMILES.

In the supplement of paper PMC10127200 one finds Euclidean distance data, which are given here for four molecules.

Consider `O=C(CBr)N1CC([N+](=O)[O-])([N+](=O)[O-])C1`, for which the Euclidean distance in the assay with 786-O was 0.949; in the assay with A549 it was 1.3; in the assay with DU145, 0.88; with FB it was 0.833; with HEPG2, 0.776; with OVCAR4, 0.926.

Take `Cn1c(CCCC(=O)O)nc2cc(N(CCCl)CCCl)ccc21` [Bendamustine]: the Euclidean distance with 786-O came out at 0.99; with A549, 0.793; with DU145 it was 0.645; in the assay on FB, 0.717; in the assay with HEPG2 it was 0.64; with OVCAR4, 0.732.

Regarding `CC[C@@]1(O)C(=O)OCc2c1cc1n(c2=O)Cc2cc3ccccc3nc2-1` [Camptothecin], the Euclidean distance with 786-O is 3.86; in the assay on A549, 3.88; with FB it was 4.14; with HEPG2, 2.87; in the assay with OVCAR4, 3.96.

In the case of `N#C[C@H](O[C@@H]1O[C@H](C(=O)O)[C@@H](O)[C@H](O)[C@H]1O)c1ccccc1` [Laetrile], the Euclidean distance in the assay with 786-O is 0.989; in the assay with A549, 0.766; with FB it was 0.899; in the assay on HEPG2, 0.702; in the assay with OVCAR4 it was 1.45.
